Only some compounds are listed: those with a hit (about 0.84% of all), similar ones and a draw of the others.
PPARg SRC-2 ag – agonists of SRC-2 recruitment by human PPARgamma; P37231; PPARgamma LBD-SRC-2 recruitment, biochemical; activation, % at 8 µM; hit rate 0.34% among 200,000; AID 1032; in the data active means activation above about 22%
Target sequence (P37231 whole entry, looked up, the tested form may be a part): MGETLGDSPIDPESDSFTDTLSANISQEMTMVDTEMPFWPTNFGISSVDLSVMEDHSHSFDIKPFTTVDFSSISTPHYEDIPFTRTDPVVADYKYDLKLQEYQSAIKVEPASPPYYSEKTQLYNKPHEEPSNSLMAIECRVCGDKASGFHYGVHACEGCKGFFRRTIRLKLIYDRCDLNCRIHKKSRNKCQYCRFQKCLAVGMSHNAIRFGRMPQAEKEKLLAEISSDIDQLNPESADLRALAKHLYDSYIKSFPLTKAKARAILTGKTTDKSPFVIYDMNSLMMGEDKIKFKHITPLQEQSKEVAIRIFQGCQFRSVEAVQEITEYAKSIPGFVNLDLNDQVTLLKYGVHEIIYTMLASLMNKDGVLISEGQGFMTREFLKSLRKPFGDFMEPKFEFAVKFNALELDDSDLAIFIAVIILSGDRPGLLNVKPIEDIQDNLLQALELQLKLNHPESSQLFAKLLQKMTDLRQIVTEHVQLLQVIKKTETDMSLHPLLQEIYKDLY
SRC3 TRFRET art – TR-FRET artefact, counter-screen to PPARgamma/SRC-3 agonist assay; PPARgamma/SRC-3 format; stronger effect = higher value; TR-FRET ratio at 8 µM; hit rate 0.39% among 99,000
PPARg SRC1 recr – PPARgamma-driven SRC-1 recruitment agonism | PPARgamma-SRC-1 coactivator recruitment biochemical assay | activation, % at 8 µM | hit rate 0.41% among 200,000; in the data active means activation above about 19%
SRC1 TRFRET art – TR-FRET artefact, counter-screen to PPARgamma/SRC-1 agonist assay | TR-FRET detection artefact counter-screen, emission ratio; stronger effect = higher value | TR-FRET ratio at 8 µM | hit rate 0.34% among 99,000 | AID 1051; in the data active means TR-FRET ratio above about 2300
SRC2 TRFRET art – TR-FRET artefact, counter-screen to PPARgamma/SRC-2 agonist assay; stronger effect = higher value; TR-FRET ratio at 8 µM; hit rate 0.4% among 200,000
PPARg SRC-3 ag – promotes SRC-3 coactivator recruitment by human PPARgamma; P37231; biochemical PPARgamma/SRC-3 coactivator recruitment assay; activation, % at 8 µM; hit rate 0.26% among 200,000; in the data active means activation above about 23%
A number is an active result; – = inactive; · = no result shown. Unless noted, no stated cut-off is given here; in the data, active means TR-FRET ratio above about 2000; inactive means the rest.

SMILES	PPARg SRC-2 ag	SRC3 TRFRET art	PPARg SRC1 recr	SRC1 TRFRET art	SRC2 TRFRET art	PPARg SRC-3 ag
O=C(CSc1nnc2c(n1)[nH]c1ccc(S(=O)(=O)N3CCOCC3)cc12)Nc1ccccc1Cl	–	2209	–	–	–	–
C#CCOCCOCCOCCNc1nc(N2CCN(C(=O)[C@H]([C@@H](C)CC)n3cc([C@@H](N)CC(C)C)nn3)CC2)nc(N2CCN(C(=O)[C@H](CCCCN)n3cc([C@@H](N)CO)nn3)CC2)n1	–	–	–	–	–	–
O=C(CSc1nc2c(c(=O)[nH]1)CCC2)Nc1cccc(Cl)c1	–	·	–	·	–	–
CCCN1C=CC(=C/C=C(\C#N)C(=O)OCC)C=C1	–	·	–	·	–	–
CC(C)C(C)(C#N)NC(=O)CSc1nc2scc(-c3ccco3)c2c(=O)n1-c1ccccc1 (centres undefined)	–	·	–	·	2013	–
Cc1ccc2nc(-c3ccc(NC(=O)CCS(=O)(=O)c4ccccc4)cc3)sc2c1	–	2301	–	–	–	–
COc1ccc(OC)c(NC(=O)CSc2nnc(N)s2)c1	23	·	–	·	–	–
CCNc1ccc2noc3c2c1C(=O)c1ccccc1-3	–	·	–	·	–	–
CSc1ccccc1OC1CCN(Cc2ccccc2)CC1	–	–	–	–	–	–
Cc1ccccc1Cn1nc(C)c(NC(=O)C2c3ccccc3Oc3ccccc32)c1C	–	–	–	–	–	–
CCCCOC(=O)CSc1nc(N)c(C#N)c(-c2ccc(OCC)cc2)c1C#N	–	·	56.4	·	–	–
O=C(Nc1nc(-c2ccc3ccccc3c2)cs1)C1CCN(S(=O)(=O)c2cccs2)CC1	–	2381	–	–	–	–
NNc1nc2cccnc2n(CCNc2ncc(C(F)(F)F)cc2Cl)c1=O	–	–	–	–	–	–
Cc1ccc2nc(Cl)c(/C=N/Nc3nc(C)cc(C)n3)c(=O)n2c1	–	–	–	–	–	–
Cc1nn(-c2ccccn2)c2c1-c1nc(N)ncc1CC2	–	·	–	·	–	–
CCOC(=O)c1ccc(-n2c(CN3CCC(O)CC3)nc3ccc([N+](=O)[O-])cc3c2=O)cc1	–	–	–	–	–	–
C=CCn1c(SCC(=O)NC(=O)c2cccc([N+](=O)[O-])c2)nnc1-c1ccccc1	–	–	–	–	–	–
Cc1cc(C)c(S(=O)(=O)Nc2ccc3[nH]c(=O)[nH]c3c2)c(C)c1	–	–	22	–	–	–
CCOc1ccccc1NC(=S)N1CCN(c2nc(-c3ccc(F)cc3)cs2)CC1	–	2234	–	2465	2063	–
Cc1ccc2nc(SCC(=O)NCc3ccco3)c(C#N)cc2c1	–	·	–	·	2312	–
Cc1onc(-c2ccccc2)c1C(=O)Nc1nc(-c2ccccc2)cs1	–	·	–	·	2194	–
Cc1cc(NC(=S)Nc2cccc3ccccc23)n[nH]1	–	–	–	–	–	–
C=CCNC(=S)Nc1ccc2nsnc2c1	–	–	–	2407	–	–
CCOc1cc(CNc2ccc(N3CCCCC3)cc2)cc(Br)c1OCC(=O)NC(C)(C)C	–	–	–	–	–	–
Cc1ccc2nc(N3C(=O)C(O)=C(C(=O)c4ccco4)C3c3cccs3)sc2c1 (centres undefined)	47	·	38	·	2260	64
SMILES	PPARg SRC-2 ag	SRC3 TRFRET art	PPARg SRC1 recr	SRC1 TRFRET art	SRC2 TRFRET art	PPARg SRC-3 ag
Cc1ccc(-c2[nH]c3ccccc3c2SCCNC(=O)c2ccc(S(=O)(=O)N3CCOCC3)cc2)cc1	–	2709	–	3343	2560	–
N#Cc1ccc(-c2ccccc2)nc1SCC(=O)c1cc2ccccc2oc1=O	–	·	64.3	·	–	–
COC(=O)c1ccccc1NC(=O)c1cn(-c2ccc(C)c(C)c2)c(=O)c2ccccc12	–	–	–	–	–	–
CCc1ccc2nc(N3C(=O)C(O)=C(C(=O)c4ccco4)C3c3cccs3)sc2c1 (centres undefined)	36.1	·	29.1	·	2282	27.9
Nc1ccc2c(c1)Cc1cc([N+](=O)[O-])ccc1-2	–	–	–	–	2054	–
CCn1cc(/C=C/C(=O)Nc2ccn(Cc3c(F)c(F)c(F)c(F)c3F)n2)cn1	28	–	–	–	–	–
Cn1c(=O)cc(OCCCC(=O)N2CCCCC2)c2ccccc21	–	·	–	·	–	–
CCN(CC)S(=O)(=O)c1cccc(NC(=O)COC(=O)c2n[nH]c(=O)c3ccccc23)c1	–	–	21.8	–	–	–
CCN(CC)c1ccc(C=Nc2ccc(C)cc2)c(O)c1	–	·	–	·	–	–
CC(C)c1ccc(OCC(=O)NC(=S)Nc2ccc3c4c(cccc24)CC3)cc1	–	·	22.5	·	–	–
COc1cnn(-c2ccccc2)c(=O)c1SCc1ccc(Cl)cc1Cl	–	·	–	·	–	–
O=C1CN(S(=O)(=O)c2cc(Cl)ccc2Cl)CCN1	–	–	–	–	–	–
Cc1[nH]nc2c1C(c1ccsc1C)C(C#N)=C(N)O2 (centres undefined)	–	·	–	·	–	–
CCn1c(=O)c(=O)[nH]c2cc(C(=O)NC3CC3)ccc21	–	–	–	–	–	–
CCOc1ccc(CN2CCCC(CNC(=O)c3ccc(F)cc3)C2)cc1CO (centres undefined)	–	–	–	–	–	–
O=C(c1ccccc1)c1ccc2nc(-c3ccc(NC(=O)c4ccccc4Br)cc3)[nH]c2c1	–	·	–	·	2003	–
CCOC(=O)n1cc(-c2cnc(CNC(=O)C(C)(c3ccccc3)c3ccccc3)o2)c2ccccc21	28.3	–	–	–	–	–
CC1(CC(=O)N/N=C/c2cc3c(cc2Br)OCO3)OCCO1	–	–	–	–	–	–
O=C(NCc1ccco1)c1c2c(nc3ccccc13)CCC2	–	–	–	–	–	–
COc1cc(NC(=O)c2ccco2)c(C(=O)OCC(=O)c2c[nH]c3ccccc23)cc1OC	–	–	–	–	–	–
CCOc1ccc(-c2n[nH]c(=S)o2)cc1	–	–	–	–	–	–
CC(=O)c1cc(NC(=O)c2cccc(C(F)(F)F)c2)c(=O)oc1/C=C/N(C)C	–	·	–	·	–	–
CC1=NN(C(=O)Cn2ccc([N+](=O)[O-])n2)C(O)(C(F)(F)F)C1 (centres undefined)	23	–	–	–	–	–
COc1ccc(N2CCN(C(=O)c3ccc(Cn4c(=S)[nH]c5ccc(N6CCOCC6)cc5c4=O)cc3)CC2)cc1	–	–	–	–	–	–
O=C(NCCN1C(=O)S/C(=C\c2ccc(F)cc2)C1=O)c1cccc(S(=O)(=O)N2CCOCC2)c1	–	–	–	–	–	–
SMILES	PPARg SRC-2 ag	SRC3 TRFRET art	PPARg SRC1 recr	SRC1 TRFRET art	SRC2 TRFRET art	PPARg SRC-3 ag
C=CCOc1ccc(CNc2ccc(NC(=O)CC(C)C)cc2)cc1OC	–	–	–	–	–	–
CSc1nc2ccc3nc(NC(=O)c4cccs4)sc3c2s1	–	·	41	·	–	–
CCCOc1cc(N(CC)CC)ccc1/C=C(/C#N)c1nc2ccc(C)cc2[nH]1	37	·	–	·	2008	–
Cc1cc(Cl)cc(Br)c1OCCCN1C(=O)NC(C)(C)C1=O	–	·	–	·	–	–
CSc1ccccc1C(=O)C1CCCN(Cc2cnn(-c3ccccc3)c2)C1 (centres undefined)	–	–	–	–	–	–
Cc1ccccc1NC(=S)N(Cc1ccco1)C(C)c1ccccn1 (centres undefined)	–	–	–	–	–	–
CCCCNC(=S)Nc1ccc(-c2nc3ccc(C)cc3s2)cc1	–	–	–	–	–	–
Cc1ccc(-c2cc(C(=O)NCc3cnn(C)c3C)c3cc(Br)ccc3n2)cc1	–	·	–	·	2130	–
CC(=O)c1cc(F)ccc1OCC(=O)N1CCN(c2ccc(F)cc2)CC1	–	–	–	–	–	–
CCn1c(SCC(=O)O)nnc1C1CCCCC1	–	·	–	·	–	29
